{"source": "PubChem BioAssay (Tox21)", "note": "Inconclusive results are not listed. Where a call stands in place of a potency, no number is given. The source made the active and inactive calls. Calls come from the whole dose curve; as a rule, active = well fitted cell-killing curve with a large enough effect in the repeat runs; inconclusive = weak or mixed curves, or effect the other way; inactive = no such curve, though single readings can be large or run the other way. Potency is the fitted concentration of half-maximal effect.", "data": [{"assay": "qHTS assay to identify small molecule antagonists of the progesterone receptor (PR) signaling pathway - cell viability counter screen (AID 1346798); note: nearly all actives have a fitted effect of over 50% in size", "settings": "PR-UAS-bla HEK293T viability, CellTiter-Glo luminescence, 16 h; series mostly up to 92.4 µM", "excerpt": "National Center for Advancing Translational Sciences [NCATS]\nNIH Chemical Genomics Center [NCGC]\nU.S. Environmental Protection Agency [EPA]\nNational Institutes of Environmental Health Sciences [NIEHS]\nNational Toxicology Program [NTP]\nU.S. Food and Drug Administration [FDA]\nProgesterone receptor (PR), a nuclear hormone receptor, plays an important role in development, metabolic homeostasis and reproduction. It is activated by the steroid hormone progesterone. Endocrine disrupting chemicals (EDCs) and their interactions with steroid hormone receptors like PR causes disruption of normal endocrine function. To identify the compounds that inhibit PR signaling, a PR-UAS-bla GripTite cell line i.e. PR-UAS-bla HEK293T (Invitrogen, Carlsbad, CA, USA) containing a beta-lactamase reporter gene under the control of an UAS response element was used to screen Tox21 10K compound library. The cytotoxicity of the Tox21 compound library against the PR-bla cell line was tested in parallel by measuring the cell viability using CellTiter-Glo assay in the same wells.\nTox21 Assay Protocol Summary:\nPR-UAS-bla HEK293T cells were dispensed at 3,000 cells/4 uL of assay medium containing 2% charcoal stripped FBS per well into black wall/clear-bottom 1536-well plates using a Multidrop Combi (ThermoFisher Scientific, Waltham, MA) dispenser. After the assay plates were incubated at a 37C and 5% CO2 for 4 hr, 23 nL of compounds dissolved in DMSO, positive controls or DMSO only was transferred to the assay plate by a Pintool station (Kalypsys, San Diego, CA), followed by addition of 1 uL of R5020 in assay medium using a Flying Reagent Dispenser (FRD, Aurora Discovery, San Diego, CA). The plates were incubated at 37C and 5% CO2 for 16 hr. Then 1 uL of LiveBLAzer B/G FRET substrate was added using a Flying Reagent Dispenser, the plates were incubated at room temperature for 2 hours, and fluorescence intensity was measured by an Envision plate reader (PerkinElmer, Shelton, CT). For cell viability readout that measures cytotoxicity, 4 uL/well of CellTiter-Glo reagent was added into the assay plates using a FRD. After 30 min incubation at room temperature, the luminescence intensity in the plates was measured using a ViewLux (PerkinElmer) plate reader.", "values": [{"smiles": "Nc1c(CC(=O)O)cccc1C(=O)c1ccc(Br)cc1", "Potency": "inactive"}, {"smiles": "CCCNCC(O)COc1ccccc1C(=O)CCc1ccccc1", "note": "(stereo not given)", "Potency": "inactive"}, {"smiles": "COc1ccc(C(=O)c2ccc(OC)cc2O)c(O)c1", "Potency": "inactive"}, {"smiles": "O=P(O)(OCc1ccccc1)OCc1ccccc1", "Potency": "inactive"}, {"smiles": "CC(=O)OC[C@H]1O[C@@H](n2ncc(=O)[nH]c2=O)[C@H](OC(C)=O)[C@@H]1OC(C)=O", "Potency": "2.37 µM (active)"}, {"smiles": "CNCCCCOc1ccccc1Cc1ccccc1", "Potency": "6.68 µM (active)"}, {"smiles": "CC(C)(CO)[N+](=O)[O-]", "Potency": "inactive"}, {"smiles": "C=C(C)C(=O)OCCOCC", "Potency": "inactive"}, {"smiles": "COc1ccc2cccc(CCNC(C)=O)c2c1", "Potency": "inactive"}, {"smiles": "CN(C)c1ccc(C(c2ccccc2)c2ccc(N(C)C)cc2)cc1", "Potency": "inactive"}, {"smiles": "CCCCc1ncc(/C=C(\\Cc2cccs2)C(=O)O)n1Cc1ccc(C(=O)O)cc1", "Potency": "inactive"}, {"smiles": "CC(=O)[O][Al]", "Potency": "inactive"}, {"smiles": "C=CC1CC2C=CC1C2", "note": "(stereo not given)", "Potency": "inactive"}, {"smiles": "O=S(=O)(Oc1ccc(Cl)cc1)c1ccccc1", "Potency": "inactive"}, {"smiles": "CNC(=O)CN(CCN(CCN(CC(=O)[O-])CC(=O)NC)CC(=O)[O-])CC(=O)[O-].O.[Gd+3]", "Potency": "inactive"}, {"smiles": "O=C(Nc1ccc(S(=O)(=O)N2CCOCC2)cc1)c1cc(Cl)ccc1NS(=O)(=O)c1ccc(Cl)s1", "Potency": "inactive"}, {"smiles": "O=C(O)C(S)C(S)C(=O)O", "note": "(stereo not given)", "Potency": "inactive"}, {"smiles": "CCN(CC)CCNc1ccc(CNC=O)c2sc3ccc(OC)cc3c(=O)c12", "Potency": "24.3 µM (active)"}, {"smiles": "CCOc1ccc(O)cc1", "Potency": "inactive"}, {"smiles": "OC(CN1CCC(Cc2ccc(F)cc2)CC1)c1ccc(Cl)cc1", "note": "(stereo not given)", "Potency": "inactive"}, {"smiles": "C/C=C/C=C/CO", "Potency": "inactive"}, {"smiles": "OCCN1CCN(CCCN2c3ccccc3C=Cc3ccccc32)CC1", "Potency": "inactive"}, {"smiles": "O=CC1CC=CCC1", "note": "(stereo not given)", "Potency": "inactive"}, {"smiles": "CCC(=O)O[C@]1(C(=O)CCl)[C@@H](C)C[C@H]2[C@@H]3CCC4=CC(=O)C=C[C@]4(C)[C@@]3(F)[C@@H](O)C[C@@]21C", "Potency": "inactive"}, {"smiles": "CN1Cc2cc(C(=O)N3CCC(C4CCNCC4)CC3)ccc2NC(CC(=O)O)C1=O", "note": "(stereo not given)", "Potency": "inactive"}, {"smiles": "CCCCCCCCCCCC(=O)OC[C@@H](O)[C@H]1OC[C@H](OCCO)[C@H]1OCCO", "Potency": "inactive"}, {"smiles": "CCN(CC)CCOC(=O)C(Cc1cccc2ccccc12)CC1CCCO1", "note": "(stereo not given)", "Potency": "inactive"}, {"smiles": "CCc1c(C(=O)NN2CCCCC2)nn(-c2ccc(Cl)cc2Cl)c1-c1ccc(Br)cc1", "Potency": "inactive"}, {"smiles": "C=C(C)C(=O)OCCO", "Potency": "inactive"}, {"smiles": "Clc1ccc2c(c1)CCc1cccnc1C2=C1CCNCC1", "Potency": "21.1 µM (active)"}, {"smiles": "CCOc1ccc(N)c([N+](=O)[O-])c1", "Potency": "inactive"}, {"smiles": "NCCCN1CCOCC1", "Potency": "inactive"}, {"smiles": "Brc1c2ccccc2cc2ccccc12", "Potency": "inactive"}, {"smiles": "ClCCOCCOCCCl", "Potency": "inactive"}, {"smiles": "C1CCCNCCC1", "Potency": "inactive"}, {"smiles": "COc1ccc(C(=O)N2CCN(CC(=O)N3CCOCC3)CC2)cc1", "Potency": "inactive"}, {"smiles": "Cc1nn(C)c(Oc2ccccc2)c1/C=N/OCc1ccc(C(=O)OC(C)(C)C)cc1", "Potency": "inactive"}, {"smiles": "N=c1ccn2c(n1)O[C@H]1[C@H](O)[C@@H](CO)O[C@H]12", "Potency": "inactive"}, {"smiles": "NC(N)=NCCC[C@H](N)C(=O)O", "activity change, negative = cytotoxicity": "-0.687% [at 8.39 µM] (inactive)"}, {"smiles": "CCN(CC)c1ccc2c(-c3ccccc3C(=O)O)c3ccc(=[N+](CC)CC)cc-3oc2c1", "Potency": "inactive"}]}]}
